Reference: PubChem BioAssay (NCATS)
Results filed as inconclusive are left out. Activity calls are given as the source filed them. Calls follow the shape of the dose curve; as a rule, active = well fitted inhibition curve with a large enough effect; inconclusive = small, poorly fitted or top-dose-only effect; inactive = flat fitted curve, though single readings scatter.

Columns and labels:
Experiment in all cases: qHTS profiling for inhibitors of Plasmodium falciparum proliferation (AID 504749); also: nearly all actives have a fitted effect of over 60% in size
Settings in all cases: P. falciparum in erythrocytes, SYBR Green DNA, 72 h; series mostly up to 28.7 µM
CP247 = tested on: CP247
Method in brief: (§1)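 Readout was DNA-dye fluorescence from lysed cultures, ex 485/em 535 nm. Parasitized red cells had grown 72 h with compound; data scaled between 0.29 uM artemisinin and DMSO wells and corrected using vehicle-only plates.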

CP250 = tested on: CP250
Method in brief: as §1

CP252 = tested on: CP252
Method in brief: as §1

CP256 = tested on: CP256
Method in brief: as §1

CP260 = tested on: CP260
Method in brief: as §1

CP262 = tested on: CP262
Method in brief: as §1

CP265 = tested on: CP265
Method in brief: as §1

CP266 = tested on: CP266
Method in brief: as §1

CP268 = tested on: CP268
Method in brief: as §1

CP269 = tested on: CP269
Method in brief: as §1

CP286 = tested on: CP286
Method in brief: as §1

CP291 = tested on: CP291
Method in brief: as §1

CP297 = tested on: CP297
Method in brief: as §1

CP305 = tested on: CP305
Method in brief: as §1

CP315 = tested on: CP315
Method in brief: as §1

CP325 = tested on: CP325
Method in brief: as §1

CP329 = tested on: CP329
Method in brief: as §1

CP335 = tested on: CP335
Method in brief: as §1

DFO2036 = tested on: DFO2036
Method in brief: as §1

DIV14 = tested on: DIV14
Method in brief: as §1

DIV17 = tested on: DIV17
Method in brief: as §1

DIV30 = tested on: DIV30
Method in brief: as §1

Dd2 = tested on: Dd2
Method in brief: as §1

ECU = tested on: ECU
Method in brief: as §1

FAB9 = tested on: FAB9
Method in brief: as §1

GB4 = tested on: GB4
Method in brief: as §1

HB3 = tested on: HB3
Method in brief: as §1

ICS = tested on: ICS
Method in brief: as §1

JCK = tested on: JCK
Method in brief: as §1

N140 = tested on: N140
Method in brief: as §1

P93_24 = tested on: P93_24
Method in brief: as §1

P94_40 = tested on: P94_40
Method in brief: as §1

PAD = tested on: PAD
Method in brief: as §1

PC15 = tested on: PC15
Method in brief: as §1

PC26 = tested on: PC26
Method in brief: as §1

PC49 = tested on: PC49
Method in brief: as §1

SC27B = tested on: SC27B
Method in brief: as §1

TAB109 = tested on: TAB109
Method in brief: as §1

TAB113 = tested on: TAB113
Method in brief: as §1

TAB165 = tested on: TAB165
Method in brief: as §1

W2 = tested on: W2
Method in brief: as §1

Measured: Potency

C[C@@H](Cc1ccc(O)cc1)NC[C@@H](O)c1cc(O)cc(O)c1
inactive: all assays above
